Among all 5,500 compounds or so, about 2,000 (36%) were called active. About 18% were inconclusive and are not listed. Rule as the data show it: active = normalized growth mostly below about 0.91 (no sharp cut-off); inconclusive = no clear call, values can overlap the other calls; inactive = mostly above about 0.92. The list shows a part of the results.
Test: chemical genetic growth profiling, strain panel (AID 1159580);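 also: tested at 20 µM; growth read once vehicle control cultures reached saturation at 30 °C; 1 = growth at the plate median or of vehicle wells; lower values mean less growth of the strain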
Conditions: S. cerevisiae deletion strains, growth OD

Measured: normalized growth

CC(=O)C1COc2ccc(C)cc2C1=O (configuration not stated)
inactive: locus YAL013W, strain DEP1, stronger effect = lower value 0.972 | locus YCL061C, strain MRC1, stronger effect = lower value 0.916 | locus YDR150W, strain NUM1, stronger effect = lower value 0.984 | locus YEL061C, strain CIN8, stronger effect = lower value 0.924 | locus YGR078C, strain PAC10, stronger effect = lower value 0.952 | locus YHR087W, strain rtc3, stronger effect = lower value 0.916 | locus YJR043C, strain POL32, stronger effect = lower value 0.931 | locus YJR075W, strain HOC1, stronger effect = lower value 0.903 | locus YMR263W, strain SAP30, stronger effect = lower value 0.96 | locus YNL153C, strain GIM3, stronger effect = lower value 0.954 | locus YNL298W, strain CLA4 (second series), stronger effect = lower value 0.855 | locus YNL322C, strain KRE1, stronger effect = lower value 0.979 | locus YNR030W, strain Alg12, stronger effect = lower value 0.901 | locus YPL055C, strain LGE1, stronger effect = lower value 0.93 | locus YPL241C, strain CIN2, stronger effect = lower value 0.914
active: locus YBR229C, strain ROT2, stronger effect = lower value 0.898 | locus YDL101C, strain DUN1, stronger effect = lower value 0.838 | locus YHR030C, strain SLT2, stronger effect = lower value 0.291 | locus YJL187C, strain SWE1, stronger effect = lower value 0.888 | locus YKL190W, strain CNB1, stronger effect = lower value 0.832 | locus YLR039C, strain RIC1, stronger effect = lower value 0.173 | locus YLR058C, strain SHM2 (second series), stronger effect = lower value 0.923 | locus YLR085C, strain ARP6, stronger effect = lower value 0.44 | locus YLR262C, strain YPT6, stronger effect = lower value 0.176 | locus YML094W, strain GIM5, stronger effect = lower value 0.848 | locus YMR219W, strain ESC1, stronger effect = lower value 0.928 | locus YPR135W, strain CTF4, stronger effect = lower value 0.58

— PubChem BioAssay AID1159580 (chemical genetic matrix, 2015)
